Measurements as given in PubChem BioAssay (Tox21).
Values joined by “and” are separate entries in the source; they are usually repeats but may differ in a detail not shown here. Equal values may be shown once. Inconclusive results are not listed. Entries that show only a call come without a potency. Some compounds were tested as several samples or in several runs, with calls that do not always agree. Active and inactive are the calls of the source. Unless noted, calls come from the whole dose curve.

Tests used:
[1] = Nuclear factor erythroid 2-related factor 2/antioxidant responsive element (Nrf2/ARE) small molecule agonists: qHTS cell viability counter screen in human keratinocytes (AID 1919968; active = well fitted curve in the direction sought with a large enough effect in the repeat runs; an effect the other way counts as inactive or inconclusive; note: nearly all actives have a fitted effect of over 55% in size; note: potency is the fitted concentration of half-maximal effect)
Outline: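 In human HaCaT keratinocytes stably expressing an ARE-driven luciferase, compound exposure lasted 23 h at 37 C under 5% CO2. Viable cells are quantified with a protease-based fluorogenic reagent (CellTiter-Fluor) read 1 h after addition.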

[2] = molecular target: Gonadotropin-releasing hormone receptor (Homo sapiens) (UniProt P30968); assay: Human gonadotropin-releasing hormone receptor (GnRHR) small molecule agonists, calcium flux assay in GnRHR-HEK293 cells (AID 1920063); note: nearly all actives have a fitted effect of over 35% in size
Outline: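 Intracellular calcium rise is the read-out: engineered human GnRHR HEK293 cells, dye-loaded, are exposed to DMSO-dissolved compounds and fluorescence at Ex/Em 480/540 is tracked for 3 min.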

[3] = molecular target: KiSS-1 receptor (Homo sapiens) (UniProt Q969F8); assay: Human kisspeptin (KISS1R) small molecule agonists, calcium flux assay in KISS1R-HEK293 cells (AID 1920064; active = well fitted curve in the direction sought with a large enough effect in the repeat runs; an effect the other way counts as inactive or inconclusive)
Outline: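 Concentration-response testing used 15 concentrations in triplicate on human KISS1R-expressing HEK293 cells. Calcium-dependent fluorescence (Ex/Em 480/540) was followed kinetically for 3 min after compound transfer.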

[4] = G protein-coupled receptor (GPCR) small molecule agonists, calcium flux assay: HEK293 wild type cell line counter screen (AID 1920065)
Outline: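 Fluorescence intensity signals activation. After overnight (18 h) culture and a 1 h calcium dye load at 37 C, compounds are added by pin tool and the plate read at 480/540 nm for 3 min in 1 s steps.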

[5] = p53 small molecule agonists, cell-based qHTS assay with human liver microsomes: qHTS cell viability counter screen (AID 1963579); note: nearly all actives have a fitted effect of over 45% in size; note: potency is the fitted concentration of half-maximal effect
Outline: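 p53RE-bla cells (4,000/well) were pre-incubated 5 h at 37 C, then given compounds in DMSO plus human liver microsomes (0.5 mg/mL final) and NADPH (0.5 mg/mL final) for 16 h at 37 C. Viability was read by CellTiter-Glo luminescence.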

[6] = p53 small molecule agonists, cell-based qHTS assay with rat liver microsomes: qHTS cell viability counter screen (AID 1963580); note: nearly all actives have a fitted effect of over 45% in size
Outline: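 After the beta-lactamase ratio was read, CellTiter-Glo was added to the same wells and luminescence measured at 30 min; cells had been treated 16 h at 37 C with compounds, rat liver microsomes and NADPH (0.5 mg/mL final each).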

[7] = p53 small molecule agonists, cell-based qHTS assay: qHTS cell viability counter screen (AID 1963581); note: nearly all actives have a fitted effect of over 45% in size
Outline: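 Luminescence from CellTiter-Glo, reflecting ATP content, serves as the cytotoxicity measure; it is taken after the 2 h reporter substrate step in HCT-116 p53RE-bla cells dosed for 16 h at 37 C.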

[8] = molecular target: 5-hydroxytryptamine receptor 2A (Homo sapiens) (UniProt P28223); assay: 5-hydroxytryptamine receptor 2A (HTR2A) small molecule antagonists, cell-based qHTS assay (AID 1963586); note: nearly all actives have a fitted effect of over 45% in size
Outline: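 CHO cells stably expressing human HTR2A were plated for 18 h at 37 C, then loaded with calcium dye for 1 h. Compounds were preincubated 5 min at room temperature before DOI (4 nM solution) was added. Kinetic fluorescence was read for 3 min.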

[9] = molecular target: 5-hydroxytryptamine receptor 2A (Homo sapiens) (UniProt P28223); assay: 5-hydroxytryptamine receptor 2A (HTR2A) small molecule agonists, cell-based qHTS assay (AID 1963587); note: nearly all actives have a fitted effect of over 30% in size; note: potency is the fitted concentration of half-maximal effect
Outline: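 CHO cells stably expressing human HTR2A, plated 18 h, loaded with calcium dye 1 h at 37 C. Agonist mode: compounds added and intracellular calcium fluorescence recorded kinetically for 2 min at 1 sec intervals.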

[10] = molecular target: Muscarinic acetylcholine receptor M1 (Homo sapiens) (UniProt P11229); assay: Cholinergic receptor muscarinic 1 (CHRM1) small molecule antagonists, cell-based qHTS assay (AID 1963588); note: nearly all actives have a fitted effect of over 40% in size; note: potency is the fitted concentration of half-maximal effect
Outline: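 Compounds were tested at 15 concentrations in three independent runs. Dye-loaded CHRM1-CHO cells were exposed 5 min at room temperature before stimulation by acetylcholine added at 50nM. Intracellular calcium was read kinetically on FDSS for 3 min.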

[11] = molecular target: Muscarinic acetylcholine receptor M1 (Homo sapiens) (UniProt P11229); assay: Cholinergic receptor muscarinic 1 (CHRM1) small molecule agonists, cell-based qHTS assay (AID 1963589); note: nearly all actives have a fitted effect of over 35% in size
Outline: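 Fluorescent calcium dye reports M1 activation in stably transfected CHO cells. Compounds, 15 concentrations, added after 1 h dye loading at 37 C; kinetic reading at 1 sec intervals.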

[12] = cAMP Responsive Elements (CRE) small molecule agonists, cell-based qHTS assay (AID 1963590)
Outline: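 Compound exposure lasted 3 h at 37 C/5% CO2 in CRE-bla HEK 293T cells grown in assay medium with 10% dialyzed FBS and 25 mM HEPES. Reporter signal came from LiveBLAzer B/G FRET substrate, 2 h, room temperature.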

[13] = cAMP Responsive Elements (CRE) small molecule antagonists, cell-based qHTS assay (AID 1963591; active = well fitted inhibition curve with a large enough effect in the signal ratio in the repeat runs, not every such curve was filed as active; the % refers to the signal ratio)
Outline: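 Stimulation used NKH477 at a final 0.25 uM for 3 h in compound-treated CRE-bla HEK293T cells, seeded 18 h beforehand. Reporter activity was measured with LiveBLAzer B/G FRET substrate after 2 h at room temperature.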

[14] = molecular target: Beta-2 adrenergic receptor (Homo sapiens) (UniProt P07550); assay: Adrenergic beta2 receptor (ADRB2) small molecule antagonists, cell-based qHTS assay (AID 1963592); note: series mostly up to about 92 µM; nearly all actives have a fitted effect of over 50% in size
Outline: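 Assay format: CHO-ADRB2 cells, 18-20hr seeding at 37C/5% CO2, then compound plus 1nM isoproterenol agonist mix for 0.5hr RT. Homogeneous time-resolved fluorescence cAMP detection after 1hr, expressed as 665/615 nm ratio.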

[15] = molecular target: Beta-2 adrenergic receptor (Homo sapiens) (UniProt P07550); assay: Adrenergic beta2 receptor (ADRB2) small molecule agonists, cell-based qHTS assay (AID 1963593);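 note: CHO cells stably overexpressing human ADRB2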
Outline: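 CHO cells stably over-expressing ADRB2 were plated overnight at 37C, then dosed with compounds plus a stimulation mix containing 100uM IBMX and 25uM Ro-20-1724 for 0.5hr at room temperature. cAMP was measured by HTRF competition, 1hr.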

[16] = molecular target: D(2) dopamine receptor (Homo sapiens) (UniProt P14416); assay: Dopamine D2 receptor (DRD2) small molecule agonists, cell-based qHTS assay (AID 1963594); note: nearly all actives have a fitted effect of over 35% in size
Outline: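 HEK293 cells stably expressing human DRD2, pre-treated with PDE inhibitor Ro20-1724 (0.1 mM final) and compound 10 min at room temperature, then stimulated with NKH477 (200nM […]) for 30 min. cAMP read by HTRF (665/620 nm).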

[17] = molecular target: D(2) dopamine receptor (Homo sapiens) (UniProt P14416); assay: Dopamine D2 receptor (DRD2) small molecule antagonists, cell-based qHTS assay (AID 1963595; active = well fitted inhibition curve with a large enough effect in the signal ratio in the repeat runs, with a control signal flat; the % refers to the signal ratio)
Outline: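 Cells were plated and grown for 24 h at 37 °C. Ro20-1724 (0.1 mM final) went in first, then compound for 10 min. NKH477 (200 nM) with quinpirole (12 nM) followed for 30 min at RT, then HTRF detection reagents for 1 h.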

[18] = p53 small molecule agonists, cell-based qHTS assay with rat liver microsomes (AID 1963578)
Outline: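 p53RE-bla cells were exposed to compounds together with rat liver microsomes (0.5 mg/mL final) and NADPH (0.5 mg/mL final) for 16 h at 37 C, then read by LiveBLAzer beta-lactamase fluorescence after 2 h at room temperature.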

[19] = p53 small molecule agonists, cell-based qHTS assay (AID 1963582; active = well fitted activation curve with a large enough effect in the signal ratio in the repeat runs, not every such curve was filed as active; the % refers to the signal ratio)
Outline: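 After plating, p53RE-bla cells sat 5 h in the incubator; compounds or DMSO vehicle were pinned in; a 16 h incubation at 37 C followed; FRET substrate was added and, 2 h later at RT, fluorescence was measured.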

[20] = p53 small molecule agonists, cell-based qHTS assay with human liver microsomes (AID 1963577)
Outline: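 p53RE-bla reporter cells were pre-incubated 5 h at 37 C, then treated with compounds plus human liver microsomes (0.5 mg/mL final) and NADPH (0.5 mg/mL final) for 16 h at 37 C. Beta-lactamase activity was read by LiveBLAzer fluorescence after 2 h at room temperature.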

D(2) dopamine receptor (Homo sapiens), sequence (P14416 whole entry, looked up): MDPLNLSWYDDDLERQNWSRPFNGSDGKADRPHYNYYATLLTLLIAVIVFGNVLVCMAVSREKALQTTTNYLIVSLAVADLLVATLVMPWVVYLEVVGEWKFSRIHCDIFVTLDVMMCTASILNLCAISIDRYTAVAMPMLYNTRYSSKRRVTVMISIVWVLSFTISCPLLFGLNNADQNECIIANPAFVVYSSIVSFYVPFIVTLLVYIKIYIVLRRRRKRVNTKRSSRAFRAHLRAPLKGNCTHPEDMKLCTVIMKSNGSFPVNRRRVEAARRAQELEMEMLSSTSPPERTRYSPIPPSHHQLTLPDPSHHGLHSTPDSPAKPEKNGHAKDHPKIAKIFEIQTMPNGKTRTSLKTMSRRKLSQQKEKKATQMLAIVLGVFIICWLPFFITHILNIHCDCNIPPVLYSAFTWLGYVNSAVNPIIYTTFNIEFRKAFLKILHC
5-hydroxytryptamine receptor 2A (Homo sapiens), sequence (P28223 whole entry, looked up): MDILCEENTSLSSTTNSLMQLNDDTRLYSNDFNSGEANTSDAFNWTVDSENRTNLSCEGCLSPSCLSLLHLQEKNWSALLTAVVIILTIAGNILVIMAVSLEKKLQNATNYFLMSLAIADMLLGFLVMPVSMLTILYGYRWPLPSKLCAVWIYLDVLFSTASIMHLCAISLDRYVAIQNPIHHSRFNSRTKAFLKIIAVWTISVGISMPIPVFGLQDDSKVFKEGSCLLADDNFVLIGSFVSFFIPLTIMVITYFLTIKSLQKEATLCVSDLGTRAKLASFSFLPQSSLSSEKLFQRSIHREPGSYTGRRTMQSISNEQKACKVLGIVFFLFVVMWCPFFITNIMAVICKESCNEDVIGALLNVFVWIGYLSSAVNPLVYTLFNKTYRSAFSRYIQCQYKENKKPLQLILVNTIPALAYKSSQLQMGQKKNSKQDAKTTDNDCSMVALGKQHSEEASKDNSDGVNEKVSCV
Muscarinic acetylcholine receptor M1 (Homo sapiens), sequence (P11229 whole entry, looked up): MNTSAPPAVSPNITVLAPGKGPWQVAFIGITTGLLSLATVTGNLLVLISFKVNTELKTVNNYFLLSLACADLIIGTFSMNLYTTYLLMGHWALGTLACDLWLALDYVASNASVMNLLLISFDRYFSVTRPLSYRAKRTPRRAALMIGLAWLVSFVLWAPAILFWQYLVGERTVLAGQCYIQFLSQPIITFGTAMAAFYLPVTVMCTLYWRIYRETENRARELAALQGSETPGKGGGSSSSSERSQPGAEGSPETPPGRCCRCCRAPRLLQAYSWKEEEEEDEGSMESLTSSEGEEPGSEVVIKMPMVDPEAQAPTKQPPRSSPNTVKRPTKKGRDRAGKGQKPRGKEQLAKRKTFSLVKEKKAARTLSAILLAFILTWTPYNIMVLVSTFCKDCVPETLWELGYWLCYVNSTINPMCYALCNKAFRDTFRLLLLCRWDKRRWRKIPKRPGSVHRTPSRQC
Beta-2 adrenergic receptor (Homo sapiens), sequence (P07550 whole entry, looked up): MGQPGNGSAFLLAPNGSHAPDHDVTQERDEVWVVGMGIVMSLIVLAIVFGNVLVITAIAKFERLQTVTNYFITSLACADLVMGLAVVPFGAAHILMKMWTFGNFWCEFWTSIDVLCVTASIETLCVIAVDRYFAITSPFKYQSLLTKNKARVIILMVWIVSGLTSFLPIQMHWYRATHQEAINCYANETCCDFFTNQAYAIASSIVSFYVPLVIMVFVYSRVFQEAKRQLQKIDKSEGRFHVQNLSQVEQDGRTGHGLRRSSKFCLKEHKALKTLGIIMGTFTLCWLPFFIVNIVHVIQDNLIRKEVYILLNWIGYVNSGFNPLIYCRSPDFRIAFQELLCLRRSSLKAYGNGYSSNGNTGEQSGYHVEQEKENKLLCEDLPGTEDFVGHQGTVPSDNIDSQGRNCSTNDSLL
KiSS-1 receptor (Homo sapiens), sequence (Q969F8 whole entry, looked up): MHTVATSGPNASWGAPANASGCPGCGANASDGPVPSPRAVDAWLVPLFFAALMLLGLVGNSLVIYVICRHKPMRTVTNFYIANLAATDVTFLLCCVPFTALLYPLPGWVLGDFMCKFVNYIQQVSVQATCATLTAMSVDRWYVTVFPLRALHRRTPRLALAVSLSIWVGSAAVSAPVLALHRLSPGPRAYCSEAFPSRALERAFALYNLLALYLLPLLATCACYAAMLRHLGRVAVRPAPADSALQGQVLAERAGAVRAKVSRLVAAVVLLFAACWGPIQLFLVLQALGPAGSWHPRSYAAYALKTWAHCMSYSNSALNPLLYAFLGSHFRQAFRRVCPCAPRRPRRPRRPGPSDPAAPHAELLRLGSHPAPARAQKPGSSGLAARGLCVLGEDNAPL
Gonadotropin-releasing hormone receptor (Homo sapiens), sequence (P30968 whole entry, looked up): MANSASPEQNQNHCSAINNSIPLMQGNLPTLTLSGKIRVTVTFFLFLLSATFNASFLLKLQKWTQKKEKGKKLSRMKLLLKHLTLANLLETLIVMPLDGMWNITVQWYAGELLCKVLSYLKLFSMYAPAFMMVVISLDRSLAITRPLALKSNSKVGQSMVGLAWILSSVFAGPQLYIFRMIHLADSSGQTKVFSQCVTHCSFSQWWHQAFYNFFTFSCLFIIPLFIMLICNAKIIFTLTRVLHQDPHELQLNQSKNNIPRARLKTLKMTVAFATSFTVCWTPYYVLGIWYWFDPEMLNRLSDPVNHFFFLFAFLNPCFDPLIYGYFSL

SMILES | Potency [1] | Potency [2] | Potency [3] | Potency [4] | Potency [5] | Potency [6] | Potency [7] | Potency [8] | Potency [9] | Potency [10] | Potency [11] | Potency [12] | Potency [13] | Potency [14] | Potency [15] | Potency [16] | Potency [17] | Potency [18] | Potency [19] | Potency [20]
CCCCCCCCCCCCOS(=O)(=O)O | inactive | inactive | inactive | inactive | inactive | inactive | inactive | inactive | inactive and 55 µM (active) and 49 µM (active) | inactive | inactive | inactive | inactive | inactive | inactive | inactive | inactive |  |  | 
[Cd+2].[Cl-].[Cl-] | 27.5 µM (active) and 43.3 µM (active) | inactive | inactive | inactive | inactive | inactive |  | inactive |  | inactive | inactive | inactive |  | inactive |  | inactive | inactive |  |  | 
O=S(=O)(O)O | inactive | inactive | inactive | inactive | inactive | inactive | inactive | inactive | inactive | inactive | inactive | inactive | inactive | inactive | inactive | inactive | inactive |  |  | 
CCCCn1cc[n+](C)c1 | inactive | inactive | inactive | inactive | inactive and 40.8 µM (active) | inactive | inactive | inactive | inactive | inactive | inactive | inactive | inactive | inactive | inactive | inactive | inactive |  |  | 
O=C(Cl)CCl | inactive | inactive | inactive | inactive | inactive |  | inactive | inactive | inactive | inactive | inactive | inactive | inactive | inactive | inactive | inactive | inactive | inactive | inactive | 
CNC | inactive | inactive | inactive | inactive | inactive | inactive | inactive | inactive | inactive | 3.34 µM (active) and inactive | inactive | inactive | inactive | inactive | inactive | inactive | inactive | inactive | inactive | 
CCOP(=S)(OCC)Oc1cc(C)nc(C(C)C)n1 | inactive | inactive | inactive | inactive | inactive | inactive | inactive | inactive | inactive |  | inactive | inactive | inactive | inactive | inactive | inactive | inactive |  | inactive | inactive
CN(C)c1ccc(N=O)cc1 | 27.4 µM (active) and 54.5 µM (active) | inactive | inactive | inactive | inactive | inactive |  | inactive | inactive | inactive | inactive |  |  |  |  |  |  |  |  | inactive
